The source of these data is PubChem BioAssay (NCATS).

Values joined by “and” are separate entries in the source; they are usually repeats but may differ in a detail not shown here. Equal values may be shown once. A number with no mark means an inactive call. Records with an inconclusive call do not appear. Active and inactive are the calls of the source. Unless noted, calls come from the whole dose curve; as a rule, active = well fitted curve in the direction sought with a large enough effect; inconclusive = small, poorly fitted or top-dose-only effect, or another doubt; inactive = no such curve, though single readings can be large; an effect the other way counts as inactive or inconclusive.

A short description of assay [1]: qHTS assay for small molecule agonists of the antioxidant response element (ARE) signaling pathway (AID 651741; active = well fitted activation curve with a large enough effect in the signal ratio; the % refers to the signal ratio; note: % of control where 0% means no effect). In a few lines: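 ARE-bla HepG2 cells (beta-lactamase reporter under ARE control) were plated at 2,000 cells/well, preincubated 5 h at 37 C/5% CO2, then treated with DMSO-dissolved compounds for 16 h at 37 C; LiveBLAzer B/G FRET substrate added, fluorescence read after 2 h at room temperature.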
On the technique in general: In qHTS, concentration-response curves come from the screen itself.

Assay [2] can be described thus: qHTS assay for small molecule activators of the nuclear factor-kappa B (NF-kB) signaling pathway (AID 651749; active = well fitted activation curve with a large enough effect in the signal ratio; the % refers to the signal ratio; note: series mostly up to about 77 µM; % of control where 0% means no effect). The conditions noted are these: NF-kB-bla ME-180 cells, beta-lactamase FRET ratio, 16 h; active compounds read high. In a few lines:
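ME-180 cells stably carrying a beta-lactamase reporter under an NF-kB response element were exposed to compound or DMSO vehicle for 16 hr at 37C, 5% CO2. Pathway activation was read by FRET, since reporter expression disrupts FRET.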

Assay [3] is described as follows: qHTS assay for environmental chemicals that activate the Aryl hydrocarbon Receptor (AhR) signaling pathway (AID 651777). Note: % of control where 0% means no effect; nearly all actives have a fitted effect of over 15% in size. To be noted: 1A2-DRE human hepatoma cells, luciferase, 24 h; activation: active compounds read high. The essentials:
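Luminescence read-out: One-Glo added for 30 min at RT after 24 hr compound treatment (37 C, 5% CO2) of human hepatoma cells expressing a DRE/CYP1A2 promoter–luciferase reporter; increased signal indicates AhR activation.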

Assay [4] is described as follows: qHTS for compounds that reverse cellular toxicity of Amyloid beta (A-beta) peptide in yeast: LOPAC Validation Assay (AID 720559).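 Note: plate controls were DMSO for no effect and equimolar ferric chloride plus clioquinol rescue for full effect.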 The essentials:
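Yeast expressing toxic A-beta grown with pinned compounds at 30 C for 48 hr. Growth measured as absorbance at 600 nm; data normalized to DMSO and to an equimolar FeCl3/clioquinol mixture as positive control.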

A short description of assay [5]: qHTS for Activators of Parkin Expression: LOPAC Validation Assay (NLuc Reporter) (AID 720572;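 note: 0% = DMSO and 100% = positive control compound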). The essentials:
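Neuronal line stably carrying a FLuc/NLuc coincidence reporter under the Parkin promoter, seeded 24 h, then dosed in 7-point series for 24 h at 37 C. NLuc luminescence read after FLuc; normalized to DMSO and positive control (100%).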

The nature of assay [6]: qHTS for Activators of Parkin Expression: LOPAC Validation Assay (FLuc Reporter) (AID 720573;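 note: 0% = DMSO and 100% = positive control compounds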). In a few lines:
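Neuronal cell line stably expressing FLuc/NLuc coincidence reporter under the Parkin promoter, 1,500 cells/well, dosed 24 h after seeding in 7-point series for 24 h at 37 C. FLuc luminescence read; normalized to DMSO and positive control (100%).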

The target of assay [7] is T1, Hexokinase-4 (Homo sapiens) + Glucokinase regulatory protein (Homo sapiens) (UniProt P35557+Q14397). Briefly: qHTS assay for inhibitors of recombinant human GCK-GKRP interaction: Diaphorase-coupled assay (AID 743205). In a few lines:
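Compounds pre-incubated 20 min with substrate, then 10 nM GST-GCK with 10 nM FLAG-GKRP added. GCK activity coupled via G6PDH and diaphorase to resorufin (5 mM glucose, 0.4 mM ATP, 0.15 mM NADP+, pH 7.6), read kinetically over 30 minutes at Ex 525/Em 590 nm.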

The target of assay [8] is T1, Hexokinase-4 (Homo sapiens) + Glucokinase regulatory protein (Homo sapiens). Briefly: qHTS assay for inhibitors of recombinant human GCK-GKRP interaction: ADP-Glo assay (AID 743206).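 Note: plate controls were DMSO plus enzyme for no effect and no enzyme for full effect.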 The essentials:
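GST-GCK and FLAG-GKRP (15 nM each in the dispensed mix, with 2 uM S6P) react with 0.4 mM ATP and 5 mM glucose (final) in Hepes pH 7.6 for 60 min at room temperature. ADP is measured by ADP-Glo luminescence.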

Assay [9] shares this target. Kind of assay: qHTS assay for inhibitors of recombinant human GCK-GKRP interaction: HTRF assay (AID 743207).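 Note: 0% = DMSO with GCK present and -100% = DMSO wells lacking GCK.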 In a few lines:
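HTRF binding of 5 nM GST-GCK and 5 nM FLAG-GKRP with 2 uM S6P in pH 7.1 Hepes buffer (MgCl2, KCl, DTT, Tween 20, BSA). Anti-FLAG XL665 and anti-GST donor added, 60 min at room temperature; 665/615 nm read, normalized to with- and without-GCK controls.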

Assay [10] concerns the target Arylsulfatase A (Homo sapiens) (UniProt P15289). Kind of assay: qHTS screen for enhancers of Arylsulfatase A (ASA1): LOPAC Validation Assay (AID 720538). Note: potency is the fitted concentration of half-maximal effect. The essentials: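 SV40-transformed fibroblasts from an MLD patient (ASA-I179S) were treated with compound for 48 h at 37 C. They were then lysed with 0.5 mM pNCS substrate (final) for 14 h at room temperature and stopped with NaOH; signal read by fluorescence (Ex 525/Em 598 nm), with increase denoting enhanced activity.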

Assay [11] is described as follows: qHTS assay for small molecule activators of the p53 signaling pathway (AID 651743; active = well fitted activation curve with a large enough effect in the signal ratio, not every such curve was filed as active; the % refers to the signal ratio; note: series mostly up to about 92 µM; % of control where 0% means no effect). To be noted: HCT-116 p53RE-bla, beta-lactamase FRET ratio, 16 h; activation: active compounds read high. In a few lines: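 p53RE-bla HCT-116 cells with a stably integrated beta-lactamase reporter under p53 response elements were plated, rested 5 hours at 37 C/5% CO2, then exposed to compounds in DMSO for 16 hours at 37 C. LiveBLAzer B/G FRET substrate was read after 2 hours at room temperature.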

A short description of assay [12]: qHTS assay for small molecule disruptors of the mitochondrial membrane potential - 1 hr assay (AID 651754; calls by dose curve; note: nearly all actives have a fitted effect of over 35% in size; note: potency is the fitted concentration of half-maximal effect). In a few lines:
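Steps: seed HepG2 cells and let attach overnight; pin-transfer compound or vehicle; incubate 1 hr at 37C; add Mito-MPS dye for 30 min; read two-channel fluorescence for monomer and aggregate forms.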

Assay [13] is described as follows: qHTS assay for small molecule disruptors of the mitochondrial membrane potential - 5 hr assay (AID 651755; calls by dose curve; note: nearly all actives have a fitted effect of over 40% in size; note: potency is the fitted concentration of half-maximal effect). In a few lines:
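HepG2 cells, attached overnight at 37C, were exposed to compound or DMSO for 5 hr at 37C, 5% CO2. Mito-MPS dye was then added for 30 min, and fluorescence read at 490/535 nm (monomers) and 540/590 nm (aggregates).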

The target in assay [14] is Tumor necrosis factor (Homo sapiens) (UniProt P01375). Kind of assay: qHTS assay to identify small molecules that stimulate Tumor Necrosis Factor-alpha (TNF-alpha) secretion (AID 651757; active = well fitted curve in the direction sought with a large enough effect in the signal ratio; the % refers to the signal ratio; note: 0% is about no effect). In a few lines:
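Secreted TNF-alpha from compound-treated THP-1 cells (17 hrs, 37 C) was quantified with a homogeneous time-resolved fluorescence antibody assay.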

Assay [15] can be described thus: qHTS assay for small molecule agonists of the antioxidant response element (ARE) signaling pathway measured by Nrf2-dependant transcriptional activity (AID 720636; active = well fitted curve in the direction sought with a large enough effect in the repeat runs; an effect the other way counts as inactive or inconclusive;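 note: HepG2 cells with an ARE-driven luciferase reporter; % of control where 0% means no effect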). The essentials: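 HepG2 ARE-luc reporter line, 1% dialyzed FBS; 6 hr attachment at 37 C, compound pinned in, 16 hr at 37 C/5% CO2; ONE-Glo, 30 min RT, luminescence read.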
Assay [16] can be described thus: qHTS assay for small molecule antagonists of the retinoid-related orphan receptor gamma (ROR-gamma) signaling pathway - cell viability counter screen (AID 720652; active = well fitted curve in the direction sought with a large enough effect in the repeat runs; an effect the other way counts as inactive or inconclusive;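 note: CHO reporter cells with doxycycline-induced ROR-gamma expression; series mostly up to about 92 µM; compound exposure lasted 16 hr before ATP read; % is set by controls: 0 for no effect and ±100 for the full control effect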). In a few lines:
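Cytotoxicity is quantified via intracellular ATP (CellTiter-Glo luminescence) in doxycycline-induced CHO ROR response element-luciferase reporter cells treated with compound for 16 hr at 37 C, 5% CO2.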

Assay [17] has as its target Nuclear receptor ROR-gamma (Homo sapiens) (UniProt P51449). Briefly: qHTS assay for small molecule antagonists of the retinoid-related orphan receptor gamma (ROR-gamma) signaling pathway (AID 651802).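 Note: CHO cells with doxycycline-induced ROR-gamma expression; series mostly up to about 92 µM; % is set by controls: 0 for no effect and ±100 for the full control effect; nearly all actives have a fitted effect of over 60% in size.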 The essentials:
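Antagonism is scored as a fall in luminescence from a RORE-luciferase reporter in CHO cells expressing ROR under a TET-inducible promoter, measured 16hr after doxycycline induction in the presence of compound.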

Chain of Tumor necrosis factor (Homo sapiens) (P01375 whole entry, looked up): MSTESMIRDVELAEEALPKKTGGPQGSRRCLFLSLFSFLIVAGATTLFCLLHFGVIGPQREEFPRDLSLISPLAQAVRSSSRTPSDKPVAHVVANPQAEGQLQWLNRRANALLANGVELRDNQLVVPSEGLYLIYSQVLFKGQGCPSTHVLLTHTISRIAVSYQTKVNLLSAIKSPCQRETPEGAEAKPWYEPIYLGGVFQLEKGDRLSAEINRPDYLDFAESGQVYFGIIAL
T1 sequence (P35557 whole entry, looked up): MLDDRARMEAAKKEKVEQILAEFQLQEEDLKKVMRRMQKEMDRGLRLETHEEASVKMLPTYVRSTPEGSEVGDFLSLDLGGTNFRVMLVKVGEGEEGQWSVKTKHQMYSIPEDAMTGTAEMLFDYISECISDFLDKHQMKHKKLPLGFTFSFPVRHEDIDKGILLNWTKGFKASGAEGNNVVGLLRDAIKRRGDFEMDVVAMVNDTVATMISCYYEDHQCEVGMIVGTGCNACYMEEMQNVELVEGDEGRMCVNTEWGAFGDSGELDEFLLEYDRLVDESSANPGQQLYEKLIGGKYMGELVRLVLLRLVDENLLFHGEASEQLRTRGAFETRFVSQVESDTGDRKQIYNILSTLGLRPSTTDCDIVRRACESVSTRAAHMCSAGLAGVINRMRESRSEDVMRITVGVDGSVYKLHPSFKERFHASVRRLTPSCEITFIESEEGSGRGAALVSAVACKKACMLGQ
T1 sequence (Q14397 whole entry, looked up): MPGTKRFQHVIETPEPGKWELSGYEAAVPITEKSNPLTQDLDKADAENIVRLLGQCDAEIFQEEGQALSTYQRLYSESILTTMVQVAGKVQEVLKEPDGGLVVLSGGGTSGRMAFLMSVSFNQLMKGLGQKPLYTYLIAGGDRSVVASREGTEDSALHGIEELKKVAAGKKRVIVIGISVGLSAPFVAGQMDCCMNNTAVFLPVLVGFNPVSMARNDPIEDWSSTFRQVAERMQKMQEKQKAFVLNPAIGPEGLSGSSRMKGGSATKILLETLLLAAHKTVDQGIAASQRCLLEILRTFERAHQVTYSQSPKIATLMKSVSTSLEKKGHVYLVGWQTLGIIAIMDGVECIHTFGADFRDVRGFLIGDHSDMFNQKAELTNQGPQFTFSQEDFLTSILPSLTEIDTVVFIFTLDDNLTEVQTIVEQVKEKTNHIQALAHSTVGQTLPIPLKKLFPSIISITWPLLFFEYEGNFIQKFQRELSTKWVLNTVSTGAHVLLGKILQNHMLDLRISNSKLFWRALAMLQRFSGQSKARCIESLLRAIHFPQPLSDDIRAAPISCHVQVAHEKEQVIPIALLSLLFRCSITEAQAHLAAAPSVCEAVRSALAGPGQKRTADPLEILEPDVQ
Chain of Arylsulfatase A (Homo sapiens) (P15289 whole entry, looked up): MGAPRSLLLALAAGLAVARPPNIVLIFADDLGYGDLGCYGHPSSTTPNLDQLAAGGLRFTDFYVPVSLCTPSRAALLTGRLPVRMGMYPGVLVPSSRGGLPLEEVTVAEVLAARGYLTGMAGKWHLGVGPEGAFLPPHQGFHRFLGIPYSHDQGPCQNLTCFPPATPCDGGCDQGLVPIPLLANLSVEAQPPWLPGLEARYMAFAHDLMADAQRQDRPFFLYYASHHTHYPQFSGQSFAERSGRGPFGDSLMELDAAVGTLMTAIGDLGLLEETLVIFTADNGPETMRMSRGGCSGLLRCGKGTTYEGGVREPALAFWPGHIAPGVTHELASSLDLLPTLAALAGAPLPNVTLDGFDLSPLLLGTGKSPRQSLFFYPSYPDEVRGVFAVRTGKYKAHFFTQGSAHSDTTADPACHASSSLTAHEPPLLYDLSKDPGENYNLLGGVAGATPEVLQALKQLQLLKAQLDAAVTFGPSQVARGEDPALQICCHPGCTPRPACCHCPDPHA
Chain of Nuclear receptor ROR-gamma (Homo sapiens) (P51449 whole entry, looked up): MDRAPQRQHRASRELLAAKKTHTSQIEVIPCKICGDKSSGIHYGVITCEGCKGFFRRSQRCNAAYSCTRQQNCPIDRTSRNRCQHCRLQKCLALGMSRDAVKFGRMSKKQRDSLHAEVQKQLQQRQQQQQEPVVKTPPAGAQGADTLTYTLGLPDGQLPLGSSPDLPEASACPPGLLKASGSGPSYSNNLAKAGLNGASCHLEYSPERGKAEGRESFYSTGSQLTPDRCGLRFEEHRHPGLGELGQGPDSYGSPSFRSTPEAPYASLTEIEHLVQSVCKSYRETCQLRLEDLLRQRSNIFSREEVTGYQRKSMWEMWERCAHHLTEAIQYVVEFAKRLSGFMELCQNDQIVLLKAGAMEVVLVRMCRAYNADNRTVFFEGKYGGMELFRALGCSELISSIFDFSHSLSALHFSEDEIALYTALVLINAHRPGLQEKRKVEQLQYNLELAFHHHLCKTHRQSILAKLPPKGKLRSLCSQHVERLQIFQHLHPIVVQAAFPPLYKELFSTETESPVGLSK

Turning to `Cc1ccc(S(=O)(=O)NC(=O)NN2CCCCCC2)cc1`, the Potency entry in [1], in assay [5] and in assay [9] was “inactive” each time. Also, the activation in [2] was -1.9%; in assay [3] it was 10.4%. The outcome in assay [4], in assay [6], in [7] and in assay [8] was inactive.
Regarding `CN(C)CCOC(=O)COc1ccc(Cl)cc1`, the Potency entry in assay [10], in assay [5] and in assay [9] was “inactive” throughout. For the same compound, the outcome in assay [4], in assay [6], in assay [7] and in assay [8] was inactive.
Turning to `COc1cc(Cc2cnc(N)nc2N)cc(OC)c1OC`, the Potency result in assay [1], in assay [12], in assay [13], in assay [10] and in assay [5] was “inactive” throughout. Further, the activation in assay [11] was -2.04%; in [3], -1.14%. The compound was called inactive in [14], in assay [6], in assay [15] and in [16].
With `Cc1nc2c([nH]1)c(=O)n(C)c(=O)n2Cc1ccco1`, the Potency entry in [10], in assay [5] and in assay [9] was “inactive” throughout. Also, the call in assay [4], in assay [6], in assay [7] and in assay [8] was inactive.
Take `CNCCCN1c2ccccc2CCc2ccccc21`: the Potency in [10] was 21.3 µM (active). Further, the call in assay [4] and in assay [6] was inactive. Moreover, the Potency entry in assay [5] is “inactive”.
Turning to `CC(C)(Oc1ccc(CCNC(=O)c2ccc(Cl)cc2)cc1)C(=O)O`, the activation in assay [2] was -0.302%; in assay [3] it was -0.0115%. The Potency result in assay [10], in [5] and in assay [9] was “inactive” in each case. Also, the compound was called inactive in assay [6], in assay [15], in assay [7] and in assay [8].
`CN1C(=O)CC[C@H]1c1cccnc1`: the Potency entry in [10], in assay [5] and in assay [9] was “inactive” each time. The outcome in [4], in [6], in [7] and in [8] was inactive.
Take `CCCCNC(=O)NS(=O)(=O)c1ccc(C)cc1`: the Potency entry in [1], in assay [12], in [13], in [17], in [10] and in [5] was “inactive” in each case. In [9], the Potency result was “inactive”. The activation in assay [11] was -3.27% and -2.98%; in assay [3] it was 0.474% and 1.06%. Also, the outcome in [14], in [4], in assay [6], in assay [15], in assay [16] and in [7] was inactive. Besides, in assay [8], the outcome was inactive.
Consider `C[C@]12CCC(=O)C=C1CC[C@@H]1[C@@H]2C(=O)C[C@@]2(C)[C@H]1CC[C@]2(O)C(=O)CO`, for which the Potency entry in assay [1], in assay [10], in assay [5] and in assay [9] was “inactive” in each case. The results for the activation in assay [11], in assay [2] and in assay [3] were -9.05%, -0.64% and -0.997%, respectively. For the same compound, the result in assay [4], in [15], in assay [7] and in assay [8] was inactive.
On to `COC(=O)[C@H]1[C@H]2C[C@@H]3c4[nH]c5cc(OC)ccc5c4CCN3C[C@H]2C[C@@H](OC(=O)c2cc(OC)c(OC)c(OC)c2)[C@@H]1OC`, for which the activation is 3.91% and 8.14% in assay [11]; 3.95% and 8.69% in [3]. Also, the Potency in [12] was 21.1 µM (active); in assay [13], 26.6 µM (active). Besides, the result in [14], in [6], in assay [15], in [7] and in [8] was inactive. The Potency entry in assay [5] and in assay [9] was “inactive” throughout.
